# Bioassay records from PubChem.
# The list is not random: actives were taken first. Their share in the collection is about 2.6%.
# AI-2 QS modul: Vibrio harveyi AI-2 quorum sensing modulators, primary screen, JMH597 strain, luminescence/OD600 ratio; 300,000 compounds, 0.4% hits; Vibrio harveyi JMH597 AI-2 luminescence/OD600 ratio, 9 h; hits give low values; strain lacks LuxN and CqsS sensors; 0 = neutral-control median; activity change, % at 7.5 µM; in the data active means activity change below about -75%, passing the limit was not always enough;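 further: luminescence divided by OD600 gain over 9 h not by final OD600 alone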
# ABCB6 inh 2: ABCB6 transporter inhibitors, primary screen, K562-ABCB6 cells, flow cytometry, MLPCN library. ATP-binding cassette sub-family B member 6 (Homo sapiens), Q9NP58. 360,000 compounds, 0.19% hits. K562-ABCB6 porphyrin accumulation, 1 h; hits give low values. fluorescence ratio to DMSO, % at 10 µM. AID 602162, 2011;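 active means fluorescence ratio to DMSO below 75%, the collection mean minus 3 SD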;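 further: signal is porphyrin accumulated inside mitochondria; 100% equals median channel fluorescence of DMSO control wells; lower ratio means ABCB6 inhibition with less porphyrin fluorescence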
# PHOSPHO1 block: PubChem AID 1565; inhibition, % at 13.3 µM; 290,000 compounds, 1.1% hits; Phosphoethanolamine/phosphocholine phosphatase (Homo sapiens), Q8TCT1; recombinant PHOSPHO1, absorbance phosphatase assay; in the data active means inhibition above about 60%
# eIF4H inh: human eIF4H binding inhibitors, primary screen, translation initiation inhibitor project, biochemical, uHTS, fluorescence polarization | Eukaryotic translation initiation factor 4H (Homo sapiens), Q15056 | eIF4H fluorescence polarization binding assay | inhibition, % at 35 µM | 290,000 compounds, 0.94% hits;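 further: calls also rest on retests at 20 µM and on dose response follow-up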
# PABP FP inh: PABP poly(A) RNA binding inhibitors, primary screen, biochemical, fluorescence polarization, uHTS; Polyadenylate-binding protein 1 (Homo sapiens), P11940; calls only at 35 µM; 290,000 compounds, 1% hits; AID 2014, 2009;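 further: calls also rest on retests at 20 µM and on dose response follow-up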
# Target sequence (P11940 whole entry, looked up): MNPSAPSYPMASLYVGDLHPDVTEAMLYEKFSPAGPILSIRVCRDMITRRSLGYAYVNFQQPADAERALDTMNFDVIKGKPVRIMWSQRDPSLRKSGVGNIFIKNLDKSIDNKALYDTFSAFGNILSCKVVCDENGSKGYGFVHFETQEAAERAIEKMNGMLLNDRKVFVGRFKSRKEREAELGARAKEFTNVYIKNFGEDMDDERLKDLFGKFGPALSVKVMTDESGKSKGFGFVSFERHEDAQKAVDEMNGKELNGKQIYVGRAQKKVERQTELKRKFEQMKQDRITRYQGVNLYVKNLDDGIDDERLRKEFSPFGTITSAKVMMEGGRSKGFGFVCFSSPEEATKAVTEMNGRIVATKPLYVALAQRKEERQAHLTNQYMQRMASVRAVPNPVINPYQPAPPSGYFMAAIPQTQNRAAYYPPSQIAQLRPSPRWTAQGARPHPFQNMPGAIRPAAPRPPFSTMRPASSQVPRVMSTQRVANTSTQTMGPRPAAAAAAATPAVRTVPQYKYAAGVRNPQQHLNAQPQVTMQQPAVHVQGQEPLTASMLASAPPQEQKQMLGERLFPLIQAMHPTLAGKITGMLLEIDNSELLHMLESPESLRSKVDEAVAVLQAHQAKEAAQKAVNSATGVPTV
# PABP1 MLLE inh: inhibitors of PABP1 MLLE–PAM2 peptide binding, primary screen, biochemical, fluorescence polarization, FITC-PAM2, GST-MLLE; Polyadenylate-binding protein 1 (Homo sapiens), P11940; inhibition, % at 20 µM; 360,000 compounds, 0.36% hits; AID 588489, 2011; in the data active means inhibition above about 35%, passing the limit was not always enough;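 further: plate controls were DMSO wells with GST-MLLE for no effect and wells lacking GST-MLLE protein for full effect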
# Active calls of the source: *; i = inactive; ? = inconclusive; . = no result given; + = active, no number. Unless noted, how the calls were made is not given here.
SMILES,AI-2 QS modul,ABCB6 inh 2,PHOSPHO1 block,eIF4H inh,PABP FP inh,PABP1 MLLE inh
CC(C)C[C@@H]1CN(CCCC[C@H]2CNC(=O)C(=O)N2CCC2CCCCC2)C(=O)C(=O)N1CCc1ccc(O)cc1,.,99.0,.,.,.,.
COc1cccc(CNC(=O)[C@@H]2CCCN2C(=O)[C@@H]2CCCN2C(=O)c2ccc(Cl)cc2)c1,.,95.0,.,.,.,.
O=C(CNC(=O)c1ccccc1F)OCc1nc2ccccc2s1,13.9,100.0,22.8,5.8,i,-9.2
Cc1cc(-n2c(=O)c(C#N)cc3c(=O)n4ccccc4nc32)no1,14.2,109.0,-3.5,103.6*,+,11.6
O=C(O)c1cnc2ccc(Cl)cc2n1,.,95.0,.,.,.,0.3
Cc1ccc(S(=O)(=O)Cc2ccc(C(=O)O)o2)cc1,24.6,99.0,-4.4,85.6*,+,22.5
O=C(c1ccccc1)N1CCCC(C(=O)N2CCc3ccccc3C2)C1 (stereo not given),33.4,97.0,7.1,-3.1,i,11.3
CCCCC[C@@H](C)N1C[C@H](COCc2ccccc2)Oc2cc(N3CC[C@H](O)C3)ccc2S1(=O)=O,.,97.0,.,.,.,.
CC(C)Nc1nc(Nc2ccccc2Cl)c2sccc2n1,.,95.0,.,.,.,-2.0
CCOc1ccc(S(=O)(=O)Nc2cc(SCC(=O)O)c(O)c3ccccc23)cc1,7.9,108.0,-88.6,-5.1,i,34.0
COc1cc2c(C#N)c(N3CCOCC3)nc(N)c2c(N)n1,23.9,104.0,3.5,-2.2,i,18.6
O=c1[nH]cc(S(=O)(=O)N2CCN(c3ccc(F)cc3)CC2)c(=O)[nH]1,.,105.0,.,.,.,19.7
CC1CC(C)CN(CCCNC(=O)c2ccc(CNS(=O)(=O)c3ccc(F)cc3)cc2)C1 (stereo not given),4.6,98.0,75.4*,8.5,i,-1.8
Cc1ccccc1S(=O)(=O)NC(=O)C1(C)CCN1C(=O)Cc1ccccc1Cl (stereo not given),.,100.0,.,.,.,-0.3
CC(=O)Nc1ccc(-c2ccnc3c2CC(C(=O)Nc2ccc4c(c2)OCO4)O3)cc1 (stereo not given),.,101.0,.,.,.,3.0
O=C(CSc1ncnc2nc[nH]c12)Nc1ccccc1C(F)(F)F,14.9,103.0,79.2*,-8.9,i,-107.4
S=c1[nH]nc(-c2cccnc2)o1,31.9,107.0,89.5*,-11.7,i,-113.4
Cc1ccccc1/C=N/n1c(-c2ccccn2)n[nH]c1=S,24.8,101.0,20.3,5.3,i,-0.8
Nc1[nH]c(C(=O)c2ccccc2)c(-c2ccc(Cl)cc2)c1C(=O)NCc1ccccc1,.,100.0,.,.,.,.
NS(=O)(=O)c1ccc(N/N=C/c2ccc(O)c(O)c2O)c([N+](=O)[O-])c1,.,98.0,28.8,95.8*,i,42.4*
O=C(NCc1ccc2c(c1)OCO2)C1CC(=O)N(C2CCCC2)C1 (stereo not given),23.0,94.0,63.9*,-2.7,i,-12.7
O=S(=O)(Nc1cc(Sc2cccc3cccnc23)c(O)c2ccccc12)c1ccccc1,17.2,.,60.3*,75.2*,+,.
Cc1[nH]c2ccccc2c1SCC(=O)O,1.7,108.0,3.9,-7.2,i,8.3
COc1ccc(C)c2sc(=NC(=O)c3ccc(C(C)=O)cc3)n(C)c12,24.9,95.0,6.3,89.5*,+,13.3
COc1ccc(CCn2c(-c3ccco3)nc3nc4ccccc4nc32)cc1,11.0,136.0,7.0,66.9*,+,-45.8
SMILES,AI-2 QS modul,ABCB6 inh 2,PHOSPHO1 block,eIF4H inh,PABP FP inh,PABP1 MLLE inh
NC(=NCc1ccc2c(c1)OCO2)NC(=O)c1ccccc1,-77.2*,100.0,-15.8,4.7,i,6.8
CCOC(=O)C1=C[C@@H](C(C)(C)C)N(S(=O)(=O)c2ccc(C)cc2)[C@H]1c1cccc(Cl)c1,.,102.0,.,.,.,-8.3
O=C(Nc1ccn(Cc2ccc(Cl)cc2)n1)c1ccccc1,-87.4*,96.0,-21.6,-1.6,i,7.2
O=c1[nH]nc(CNc2ccc(O)cc2)c2ccccc12,12.4,99.0,9.7,59.0*,+,6.3
COc1ccc2oc(=O)c(C(=O)OCc3ccccc3)cc2c1,28.7,101.0,24.2,-3.6,i,43.4*
CCOC(=O)C1CCCN(C(=O)C2CCN(S(=O)(=O)CC)CC2)C1 (stereo not given),13.0,100.0,60.1*,9.3,i,-11.2
CC(C)C[C@H]1CN(CCCC[C@H]2CNC(=O)C(=O)N2CCc2ccc(O)cc2)C(=O)C(=O)N1CCc1ccccc1,.,99.0,.,.,.,.
c1ccc2c(c1)ccn1c(Cc3ccsc3)c(C3CCCCC3)nc21,.,104.0,.,.,.,.
CC(=O)Nc1ccc(NC(=O)N2CCOCC2)cc1,.,96.0,.,.,.,9.8
O=c1c2ccccc2nc(SCc2nc(-c3ccccc3)no2)n1-c1ccc(F)cc1,.,107.0,6.1,86.6*,+,-7.9
O=C(Cc1ccc(F)cc1)c1ccc(O)cc1O,-42.1,97.0,0.2,74.9*,+,20.9
CCCCC1OC23CCCCC2C(C#N)(C(=N)O3)C1(C#N)C#N (stereo not given),32.1,96.0,0.9,?,?,48.2*
COc1cc(Cl)ccc1OC1(C)CCN(Cc2ccc3ccccc3c2)C1 (stereo not given),.,97.0,.,.,.,-10.6
Cc1cc(C)cc(Cn2cc(CN3CC(N4CCSCC4)CS3(=O)=O)nn2)c1 (stereo not given),.,97.0,.,.,.,.
CC(=O)Nc1cccc(-c2ccnc3c2CC(C(=O)Nc2cccc(N(C)C)c2)O3)c1 (stereo not given),.,105.0,.,.,.,6.5
COc1cccc(C2=Cc3ccc(F)cc3C(CC(C)=O)N2c2ccc(C#CC3(O)CCCCC3)cc2)c1 (stereo not given),.,95.0,.,.,.,.
COc1cc(/C=C/C(=O)OCC(=O)Nc2ccc([N+](=O)[O-])cc2)ccc1O,21.7,100.0,18.9,2.9,i,-2.8
CC1(C)CC(=O)C2=C(C1)Nc1ccccc1NC2c1ccccc1F (stereo not given),4.9,95.0,8.3,3.4,i,47.7*
Cc1ccc(N(C(C)C(=O)Nc2ccc(S(=O)(=O)N3CCOCC3)cc2)S(C)(=O)=O)cc1 (stereo not given),11.7,105.0,-24.4,?,+,9.1
O=C(COc1ccccc1)N1CCCCCCC1,22.8,98.0,44.0,-2.5,i,4.7
O=C(Nc1nnc(-c2ccco2)o1)c1cccc(Cl)c1,-133.5*,103.0,26.7,8.8,i,3.6
Cc1cccc(-c2cnc(C(O)c3ccc(Cl)cc3C)[nH]2)c1 (stereo not given),.,97.0,.,.,.,0.4
